Source: PubChem BioAssay
MITF primary: inhibitors of human MITF. AlphaScreen MITF homodimerization, bead proximity signal. O75030. inhibition, % at 2.6 µM. actives 0.91% (n = 650,000). AID 1259374; in the data active means inhibition above about 50%;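 further: 0% = vehicle wells with protein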
FBW7 activator: human FBW7 E3 ligase activation, primary screen | Q969H0 | actives 0.13% (n = 650,000) | AID 1259310 | normalized activity (activation), % at 26.1 µM | AlphaScreen FBW7–phospho-cyclin E peptide binding, activator screen; in the data active means normalized activity above about 1.9%;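 further: purified mutant Fbw7 with reduced substrate affinity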
GPR151 ag: human GPR151 activation; Q8TDV0; PathHunter beta-arrestin GPR151 cells, luminescence; activation, % at 11.2 µM; actives 1% (n = 650,000); in the data active means activation above about 4.9%;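 further: 0% = median of compound wells and 100% = cells with positive control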
TEAD-YAP block: TEAD-YAP interaction inhibition. AID 1259422. HEK-TIYL cells, TEAD-Gal4/YAP UAS-luciferase luminescence. inhibition, % at 9.12 µM. actives 1.4% (n = 640,000); in the data active means inhibition above about 32%;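 further: 0% = median of test compound wells and 100% = reference inhibitor wells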
An asterisk follows results filed as active. Shown are actives, neighbours in structure and some others; about 3.5% of the full set was active somewhere.

SMILES	MITF primary	FBW7 activator	GPR151 ag	TEAD-YAP block
CC(=O)c1ccc2c(c1)[C@@H]1C=CC[C@@H]1[C@H](c1ccncc1)N2	6.2	-0.6	0.1	-50.5
COCCNC(=O)/C(C#N)=C/c1c(Oc2ccccc2OC)nc2c(C)cccn2c1=O	5.3	-0.1	1.1	33.8*
N=C1/C(=C/c2cn(CCOc3ccc(Cl)cc3)c3ccccc23)C(=O)N=C2SC(C3CCCCC3)=NN12	-6.0	0.2	0.4	-5.9
Cc1ccc(-c2ncn(-c3ccc(Nc4nccc(-c5cccc(-n6cncn6)c5)n4)cc3)n2)cn1	13.7	0.2	3.0	1.3
CCN(CC)c1ccc(N=Nc2ncn[nH]2)cc1	35.8	-2.0	-1.0	44.4*
CCc1c(C(=O)N/N=C/c2cccc(OC)c2O)nnn1-c1nonc1N	20.2	-0.1	0.4	74.5*
CC(C)CC(C(=O)N1CCN(c2ccc([N+](=O)[O-])cc2)CC1)N1Cc2ccccc2C1=O (centres undefined)	10.8	0.1	1.7	4.7
COc1ccc(OC)c(C2C(C#N)=C(N)Oc3c2ccc2ccccc32)c1 (centres undefined)	5.4	0.2	-1.7	51.0*
Cc1nnc(NC(=O)c2ccccc2Cl)s1	14.5	0.1	0.4	-33.1
c1ccc(-c2nc3ccc(Cc4ccc5nc(-c6ccccn6)[nH]c5c4)cc3[nH]2)nc1	27.2	-0.2	0.1	34.2*
Cn1cccc1C1N=C(N)Nc2nc3ccccc3n21 (centres undefined)	8.7	0.0	-0.3	9.8
CCN1C(=O)c2cccc3c(N)ccc(c23)C1=O	57.0*	0.3	-0.5	6.8
O=C(c1cc(-c2cccc(O)c2)on1)N1CCCCC1	16.5	0.1	-2.7	67.1*
Cc1cc2ncn(S(=O)(=O)c3ccc(Cl)c(Cl)c3)c2cc1C	10.1	0.1	-0.8	3.6
COC(=O)c1cc(CNC(=O)C(C)C)cc(NS(=O)(=O)c2ccc(F)cc2)c1	-29.4	0.1	0.4	8.3
CCOC(=O)c1[nH]c(C)c(CNC2CCCCC2)c1C	13.3	-0.1	1.3	3.3
CCOc1ccccc1CNc1sc2c(c1C(=O)Nc1ccc(OC)cc1)CCC2	-2.2	-0.1	1.8	6.3
CC(=O)Nc1cc2ccccc2oc1=O	26.0	0.2	-1.1	-1.7
COc1cc(C)c(/C=C2/C(=O)NC(=O)N(Cc3ccco3)C2=O)cc1C	51.6*	-0.1	2.2	-7.3
COc1ccc(-c2nc(C(N)=O)c3[nH]c(=O)n(-c4cccc(C)c4)c3n2)cc1	15.1	0.8	-0.1	58.2*
COC(=O)c1cc(C(=O)N2CCN(c3ccccc3OC)CC2)cc([N+](=O)[O-])c1	-11.3	-0.1	2.2	63.7*
Nc1cccc(-c2cccc(C(=O)NC3CC3)n2)c1	15.1	-0.1	-1.8	3.6
COc1ccc(-c2csc(CN3CCN(C(=O)c4ccc(F)c(F)c4)CC3)n2)cc1	2.1	-0.2	0.3	49.9*
CCOCC(=O)Nc1ccc(-c2cn3nc(OC)ccc3n2)cc1	9.0	0.4	-2.6	3.7
NNC(=O)c1[nH]c2ccccc2c1Cl	2.2	0.0	-1.3	46.7*
SMILES	MITF primary	FBW7 activator	GPR151 ag	TEAD-YAP block
CN(CCO)c1nc(-c2ccccc2)c2cc(Br)ccc2n1	-16.5	0.0	-1.4	-3.9
COc1cc(CN2CCN(c3ccccc3)CC2)cc(OC)c1OC	43.3	0.0	-1.0	2.1
COc1ccc(-c2nc(C(N)=O)c3[nH]c(=O)n(-c4ccc(F)cc4)c3n2)cc1O	16.5	0.8	0.7	54.1*
COc1cc([N+](=O)[O-])ccc1-c1ccc(C(=O)Nc2cc(Cl)cc(Cl)c2)o1	-3.5	0.0	-0.9	3.6
CCOC(=O)C(C)Oc1ccc2cc(-c3ccc(OC)c(OC)c3)c(=O)oc2c1 (centres undefined)	-11.7	2.3*	-8.4	6.5
CC(C)N(CCNc1nc(-c2ccc(C(=O)NC3CC3)cc2)nc2c1ncn2-c1ccccc1)C(C)C	9.6	0.2	1.4	9.8
COc1ccc(NC2=C(n3nnc4ccccc43)C(=O)c3ccccc3C2=O)cc1	6.5	-0.2	-0.6	59.1*
Cc1nc(NCCC2=CCCCC2)c2c3c(sc2n1)CCC3	-6.3	-0.1	-0.8	3.5
O=C(Nc1ccc(S(=O)(=O)N2CCC(c3nc4ccccc4[nH]3)CC2)cc1)c1ccccc1F	19.6	0.3	-0.5	40.3*
COC(CNC(=O)c1ccc2c(c1)N=C(C)c1ccccc1S2)OC	13.5	0.2	0.2	10.3
COc1ccc(Nc2nc(N3CCCCC3)nc3[nH]ncc23)cc1	6.8	0.5	1.3	40.4*
COc1cc(C(F)(F)F)c(C(=O)NC2(O)C(=O)c3ccccc3C2=O)cn1	3.4	-0.6	-1.1	2.3
